Test results published in PubChem BioAssay AID1159580 (chemical genetic matrix, 2015).
Hit rate of the full screen: of about 5,500 compounds, about 2,000 (36%) were called active. Not shown: some 18% with an inconclusive outcome. Rule as the data show it: active = normalized growth mostly below about 0.91 (no sharp cut-off); inconclusive = no clear call, values can overlap the other calls; inactive = mostly above about 0.92. The list shows a part of the results.

Experiment: chemical genetic growth profiling, strain panel (AID 1159580);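 also: tested at 20 µM; growth read once vehicle control cultures reached saturation at 30 °C; 1 = growth at the plate median or of vehicle wells; lower values mean less growth of the strain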
Details: growth OD

Measured: normalized growth

CC(=O)OCC1=C(C(=O)O)N2C(=O)[C@@H](NC(=O)CSc3ccncc3)[C@H]2SC1
inactive: S. cerevisiae deletion strains, locus YJR043C, strain POL32, hits give low values 0.959 | S. cerevisiae deletion strains, locus YJR066W, strain TOR1, hits give low values 0.987 | S. cerevisiae deletion strains, locus YKL009W, strain mrt4, hits give low values 1 | S. cerevisiae deletion strains, locus YKL068W, hits give low values 0.982 | S. cerevisiae deletion strains, locus YKL085W, strain MDH1 (second series), hits give low values 0.975 | S. cerevisiae deletion strains, locus YKL085W, strain MDH1, hits give low values 0.975 | S. cerevisiae deletion strains, locus YKL160W, strain elf1, hits give low values 1.03 | S. cerevisiae deletion strains, locus YKR001C, strain vps1, hits give low values 0.994 | S. cerevisiae deletion strains, locus YKR026C, strain gcn3, hits give low values 1.03 | S. cerevisiae deletion strains, locus YKR091W, strain srl3, hits give low values 1.02 | S. cerevisiae deletion strains, locus YLL001W, strain dnm1, hits give low values 1.02 | S. cerevisiae deletion strains, locus YLL026W, hits give low values 1.01 | S. cerevisiae deletion strains, locus YLL041C, strain sdh2, hits give low values 1.02 | S. cerevisiae deletion strains, locus YLR027C, strain aat2, hits give low values 1.02 | S. cerevisiae deletion strains, locus YLR039C, strain RIC1, hits give low values 0.981 | S. cerevisiae deletion strains, locus YLR058C, strain SHM2, hits give low values 0.985 | S. cerevisiae deletion strains, locus YLR102C, strain apc9, hits give low values 0.988 | S. cerevisiae deletion strains, locus YLR113W, strain HOG1, hits give low values 0.974 | S. cerevisiae deletion strains, locus YLR221C, strain rsa3, hits give low values 1.03 | S. cerevisiae deletion strains, locus YLR258W, strain gsy2, hits give low values 1.01 | S. cerevisiae deletion strains, locus YLR262C, strain YPT6 (second series), hits give low values 1.07 | S. cerevisiae deletion strains, locus YLR262C, strain YPT6, hits give low values 0.926 | S. cerevisiae deletion strains, locus YLR268W, strain sec22, hits give low values 0.957 | S. cerevisiae deletion strains, locus YLR320W, strain mms22, hits give low values 1 | S. cerevisiae deletion strains, locus YLR330W, strain CHS5, hits give low values 0.98 | S. cerevisiae deletion strains, locus YLR342W, strain FKS1 (second series), hits give low values 0.986 | S. cerevisiae deletion strains, locus YLR342W, strain FKS1, hits give low values 1.03 | S. cerevisiae deletion strains, locus YLR357W, strain rsc2, hits give low values 1.05 | S. cerevisiae deletion strains, locus YLR370C, strain arc18, hits give low values 1.01 | S. cerevisiae deletion strains, locus YLR371W, strain rom2, hits give low values 0.994 | S. cerevisiae deletion strains, locus YLR384C, strain iki3, hits give low values 1.04 | S. cerevisiae deletion strains, locus YLR418C, strain cdc73, hits give low values 1.05 | S. cerevisiae deletion strains, locus YML016C, strain PPZ1, hits give low values 0.987 | S. cerevisiae deletion strains, locus YML032C, strain rad52, hits give low values 0.992 | S. cerevisiae deletion strains, locus YML120C, strain ndi1, hits give low values 1.03 | S. cerevisiae deletion strains, locus YML124C, strain tub3, hits give low values 0.994 | S. cerevisiae deletion strains, locus YMR058W, strain fet3, hits give low values 1.01 | S. cerevisiae deletion strains, locus YMR078C, strain ctf18, hits give low values 0.987 | S. cerevisiae deletion strains, locus YMR125W, strain sto1, hits give low values 1.02 | S. cerevisiae deletion strains, locus YMR129W, hits give low values 1.02 | S. cerevisiae deletion strains, locus YMR205C, strain PFK2, hits give low values 1.02 | S. cerevisiae deletion strains, locus YMR223W, strain ubp8, hits give low values 1.01 | S. cerevisiae deletion strains, locus YMR231W, strain pep5, hits give low values 1.01 | S. cerevisiae deletion strains, locus YMR263W, strain SAP30, hits give low values 1 | S. cerevisiae deletion strains, locus YMR307W, strain GAS1, hits give low values 0.972 | S. cerevisiae deletion strains, locus YNL067W, strain RPL9B, hits give low values 1.01 | S. cerevisiae deletion strains, locus YNL071W, strain lat1, hits give low values 1.01 | S. cerevisiae deletion strains, locus YNL183C, strain NPR1, hits give low values 0.924 | S. cerevisiae deletion strains, locus YNL209W, strain ssb2, hits give low values 1.02 | S. cerevisiae deletion strains, locus YNL233W, strain BNI4, hits give low values 1.02 | S. cerevisiae deletion strains, locus YNL248C, strain rpa49, hits give low values 1.02 | S. cerevisiae deletion strains, locus YNL250W, strain rad50, hits give low values 0.99 | S. cerevisiae deletion strains, locus YNL271C, strain bni1, hits give low values 1 | S. cerevisiae deletion strains, locus YNL298W, strain CLA4, hits give low values 0.992 | S. cerevisiae deletion strains, locus YNL307C, strain MCK1, hits give low values 0.993 | S. cerevisiae deletion strains, locus YNL322C, strain KRE1 (second series), hits give low values 1.03 | S. cerevisiae deletion strains, locus YNL322C, strain KRE1, hits give low values 0.997 | S. cerevisiae deletion strains, locus YNR049C, strain mso1, hits give low values 1.02 | S. cerevisiae deletion strains, locus YNR052C, strain pop2, hits give low values 0.991 | S. cerevisiae deletion strains, locus YOL012C, strain htz1 0.881 | S. cerevisiae deletion strains, locus YOL147C, strain pex11, hits give low values 1 | S. cerevisiae deletion strains, locus YOR001W, strain rrp6, hits give low values 1.04 | S. cerevisiae deletion strains, locus YOR061W, strain CKA2, hits give low values 0.969 | S. cerevisiae deletion strains, locus YOR069W, strain VPS5, hits give low values 0.985 | S. cerevisiae deletion strains, locus YOR070C, strain gyp1, hits give low values 1.01 | S. cerevisiae deletion strains, locus YOR080W, strain dia2, hits give low values 1.05 | S. cerevisiae deletion strains, locus YOR083W, strain WHI5, hits give low values 1.05 | S. cerevisiae deletion strains, locus YOR106W, strain vam3, hits give low values 1.05 | S. cerevisiae deletion strains, locus YOR136W, strain idh2, hits give low values 0.983 | S. cerevisiae deletion strains, locus YOR144C, strain elg1, hits give low values 0.985 | S. cerevisiae deletion strains, locus YOR184W, strain ser1, hits give low values 0.995 | S. cerevisiae deletion strains, locus YOR231W, strain MKK1, hits give low values 0.985 | S. cerevisiae deletion strains, locus YOR265W, strain rbl2, hits give low values 1.02 | S. cerevisiae deletion strains, locus YOR270C, strain vph1, hits give low values 1.07 | S. cerevisiae deletion strains, locus YOR290C, strain snf2, hits give low values 0.998 | S. cerevisiae deletion strains, locus YOR316C, strain cot1, hits give low values 0.981 | S. cerevisiae deletion strains, locus YPL051W, strain arl3, hits give low values 1.04 | S. cerevisiae deletion strains, locus YPL078C, strain atp4, hits give low values 1.05 | S. cerevisiae deletion strains, locus YPL106C, strain sse1, hits give low values 1.02 | S. cerevisiae deletion strains, locus YPL240C, strain hsp82, hits give low values 1.02 | S. cerevisiae deletion strains, locus YPL241C, strain CIN2, hits give low values 0.988 | S. cerevisiae deletion strains, locus YPL256C, strain CLN2, hits give low values 1.01 | S. cerevisiae deletion strains, locus YPR119W, strain clb2, hits give low values 0.982 | S. cerevisiae deletion strains, locus YPR141C, strain kar3, hits give low values 0.991 | S. cerevisiae deletion strains, locus YPR163C, strain tif3, hits give low values 0.991 | S. cerevisiae deletion strains, locus YPR167C, strain met16, hits give low values 1 | S. cerevisiae deletion strains, strain wtn01, hits give low values 0.995 | S. cerevisiae strains, strain wild type, hits give low values 0.982
